Experimental data taken from PubChem BioAssay.
Calls of active or inactive are those of the source. No rule for the calls is given here.

system: Aerobactin synthetase IucA (Klebsiella pneumoniae hvKP1); assay: Biochemical IucA enzyme inhibition primary screen of the Spectrum library (AID 1346200); details: malachite green pyrophosphate, A620, at 8 µM, hits give low values;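 also: 100% = wells without compound and 0% = wells lacking enzyme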

Compound	activity remaining
CC(=O)Oc1ccc2c(c1OC(C)=O)OCC1(O)Cc3c(cc(OC(C)=O)c(OC(C)=O)c3OC(C)=O)C21 (stereo not given)	111% (inactive)
O=C(/C=C(\O)c1ccccc1)c1ccccc1O	120% (inactive)
COc1cc(C(=O)N2CCOCC2)cc(OC)c1OC	111% (inactive)
COC(=O)C(N)CS (stereo not given)	122% (inactive)
CC(C)=CCCC1(C)C=Cc2c(O)c3c(c(CC=C(C)C)c2O1)OC12C(=CC4CC1C(C)(C)OC2(C/C=C(\C)C(N)=O)C4=O)C3=O (stereo not given)	99.6% (inactive)
COc1c2c(cc3c1OCO3)C13C=C[C@H](OC)CC1N(C2)CC3O (stereo not given in full)	107% (inactive)
CC(C)CCCC(C)N (stereo not given)	121% (inactive)
COc1cc(OC)c(C(C)=O)c(O)c1C	101% (inactive)
OCCN1C[C@@H](O)[C@@H](O)C(O)C1CO (stereo not given in full)	114% (inactive)
CC(C)/C(O)=C1/C(=O)O[C@@H](c2ccoc2)[C@]2(C)C(O)[C@@H](O)[C@@]34OC5(C)OC67CC(C)(C(O)[C@]6(O)[C@@H](O)[C@]3(O5)C12)[C@H](CC(=O)O)[C@]74C (stereo not given in full)	92.7% (inactive)
C[C@@H]1CC[C@H]2[C@@H](C)C(O)O[C@@H]3OC4(C)CC[C@@H]1[C@]32OO4 (stereo not given in full)	106% (inactive)
CC(NCCC(c1ccccc1)c1ccccc1)c1ccccc1 (stereo not given)	104% (inactive)
CCOC(=O)c1c(C)cc(OC)cc1O	110% (inactive)
CCCCC1(COC(=O)CCC(=O)O)C(=O)N(c2ccccc2)N(c2ccccc2)C1=O	110% (inactive)
OC1CC2CCCC(C1)N2Cc1ccccc1 (stereo not given)	93.4% (inactive)
OCc1ccccc1O	115% (inactive)
Cc1cc(O)cc(O)c1C(=O)O	113% (inactive)
CC(=O)OCC(=O)[C@@]1(O)CCC2C3CCC4=CC(=O)CC[C@]4(C)[C@@]3(F)[C@@H](O)C[C@@]21C (stereo not given in full)	91.4% (inactive)
CC1(C)O[C@@H]2CC3C4C[C@H](F)C5=CC(=O)C=CC5(C)C4C(O)CC3(C)[C@]2(C(=O)CO)O1 (stereo not given in full)	111% (inactive)
COC1=CC(=O)C=C(OC)C1=O	99.1% (inactive)

Compound	activity remaining
CC(=O)NCCCCCC(=O)O	124% (inactive)
CCCCC1=NC2(CCCC2)C(=O)N1Cc1ccc(-c2ccccc2-c2nn[nH]n2)cc1	121% (inactive)
CCC(=O)O[C@]1(C(=O)CCl)[C@@H](C)CC2C3CCC4=CC(=O)C=C[C@]4(C)[C@@]3(F)[C@@H](O)C[C@@]21C (stereo not given in full)	112% (inactive)
COc1ccc(NS(=O)(=O)c2ccc(N)cc2)nn1	111% (inactive)
COc1cc(O)c(C(=O)c2ccccc2)cc1O	107% (inactive)
C[C@]12CCC(=O)C=C1CCC1C2C(=O)C[C@@]2(C)C1CC[C@]2(O)C(=O)CO (stereo not given in full)	111% (inactive)
C[C@H](CCC(=O)O)[C@H]1CCC2C3C(CC[C@@]21C)[C@@]1(C)CC[C@@H](O)C[C@H]1C[C@@H]3O (stereo not given in full)	105% (inactive)
O=C(O)C1=C[C@@H](O)[C@@H](O)[C@H](O)C1	86.3% (inactive)
CC1(C)C(=O)[C@@H]2C[C@@]3(O)C4=CC(=O)O[C@@H](c5ccoc5)[C@]4(C)CCC3C(C)(C2=O)[C@H]1CC(=O)O (stereo not given in full)	98.2% (inactive)
COc1cc([C@@H]2c3cc4c(cc3C(O[C@@H]3O[C@@H]5CO[C@@H](c6cccs6)OC5[C@H](O)[C@H]3O)C3COC(=O)[C@@H]32)OCO4)cc(OC)c1O (stereo not given in full)	92.9% (inactive)
CC(=O)O[C@H]1[C@@H]2[C@@H](OC(=O)Cc3ccccc3)[C@@H](C)C[C@]2(OC(C)=O)C(=O)/C(C)=C/[C@H]2[C@H](CC[C@@]13CO3)C2(C)C	103% (inactive)
Cc1nnc(NS(=O)(=O)c2ccc(N)cc2)s1	113% (inactive)
O=C1C[C@@H](c2ccc(O)cc2)Oc2cc(O)cc(O)c21	95.7% (inactive)
CC[C@H](CCC(C)[C@H]1CCC2C3CCC4C[C@@H](O)CC[C@]4(C)C3CC[C@@]21C)C(C)C (stereo not given in full)	102% (inactive)
OCCc1ccccc1	117% (inactive)
CC1=C2C(=CO[C@H](C)[C@H]2C)C(=O)C(C(=O)O)=C1O	94.3% (inactive)
COc1ccc2ccc(=O)oc2c1	114% (inactive)
CC(=O)c1ccc[nH]1	98.2% (inactive)
CC1(C)Oc2ccc3ccc(=O)oc3c2CC1O (stereo not given)	88.1% (inactive)
CN(C(=O)C(Cl)Cl)c1ccc(OC(=O)c2ccco2)cc1	96.4% (inactive)
